# Screens: PubChem BioAssay, National Center for Advancing Translational Sciences (NCATS)
# Only some compounds are listed: those with a hit (about 12% of all), similar ones and a draw of the others.
# HP1b binding inh – HP1-beta chromodomain-methylated histone interaction inhibition; AlphaScreen HP1-beta / biotin-H3K9me3 peptide binding; P83916; 390,000 compounds, 0.56% hits; Potency, µM (doses to about 114 µM), for the others: at the highest dose activity change, negative = inhibition, usual class: inhibitors; note: nearly all actives have a fitted effect of over 70% in size
#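 HP1-beta protein (50 nM final) preincubated 30 min at room temperature with biotinylated H3(1-18)K9me3 peptide (50 nM) in PBS pH 7.4, 0.01% Tween-20, then compound added for 30 min. AlphaScreen streptavidin donor/nickel chelate acceptor beads (10 ug/mL final), 30 min dark, luminescence read.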
# G9a block – G9a (human) methyltransferase inhibition | 350,000 compounds, 8.8% hits | Potency, µM (top dose mostly 102 µM), for inactives: at the highest dose activity, negative = inhibition, most hits filed as inhibitors | Q96KQ7 | G9a H3K9 monomethylation, AlphaScreen, 2 h | AID 504332; note: % is set by controls: 0 for no effect and ±100 for the full control effect; nearly all actives have a fitted effect of over 75% in size
#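 Chemiluminescent proximity detection of H3K9 monomethylation, read after 10 min bead incubation in the dark. Reaction: 20 nM G9a, 500 nM biotin-H3K9 peptide, 20 uM SAM cofactor, 2 h, room temperature, following 15 min enzyme-compound preincubation.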
# Sfp inh – inhibitors of Bacillus subtilis Sfp phosphopantetheinyl transferase; Q9F4F7; Biochemical Sfp PPTase activity, qHTS; Potency, µM, without a hit: largest response in the series, negative = inhibition, hits mostly inhibitors; 310,000 compounds, 3.5% hits; AID 1490;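 note: the enzyme is Sfp with the accession as filed and its product quenches rhodamine fluorescence; 0% = enzyme reaction without inhibitor and -100% = no enzyme wells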
#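 Compounds were incubated with enzyme (final 15 nM) for 15 min at room temperature before substrate addition started the reaction. Fluorescence at 525 nm excitation, 598 nm emission was recorded immediately and after 30 minutes.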
# L3MBTL1 inh – blocks human L3MBTL1; Q9Y468; AlphaScreen L3MBTL1–H3K9me1 peptide binding; Potency, µM (top dose mostly 57.1 µM), for the others: at the highest dose activity, negative = inhibition, most hits filed as inhibitors; 230,000 compounds, 0.66% hits; AID 485360; note: % is set by controls: 0 for no effect and ±100 for the full control effect; nearly all actives have a fitted effect of over 60% in size
# Target sequence (Q9Y468 whole entry, looked up): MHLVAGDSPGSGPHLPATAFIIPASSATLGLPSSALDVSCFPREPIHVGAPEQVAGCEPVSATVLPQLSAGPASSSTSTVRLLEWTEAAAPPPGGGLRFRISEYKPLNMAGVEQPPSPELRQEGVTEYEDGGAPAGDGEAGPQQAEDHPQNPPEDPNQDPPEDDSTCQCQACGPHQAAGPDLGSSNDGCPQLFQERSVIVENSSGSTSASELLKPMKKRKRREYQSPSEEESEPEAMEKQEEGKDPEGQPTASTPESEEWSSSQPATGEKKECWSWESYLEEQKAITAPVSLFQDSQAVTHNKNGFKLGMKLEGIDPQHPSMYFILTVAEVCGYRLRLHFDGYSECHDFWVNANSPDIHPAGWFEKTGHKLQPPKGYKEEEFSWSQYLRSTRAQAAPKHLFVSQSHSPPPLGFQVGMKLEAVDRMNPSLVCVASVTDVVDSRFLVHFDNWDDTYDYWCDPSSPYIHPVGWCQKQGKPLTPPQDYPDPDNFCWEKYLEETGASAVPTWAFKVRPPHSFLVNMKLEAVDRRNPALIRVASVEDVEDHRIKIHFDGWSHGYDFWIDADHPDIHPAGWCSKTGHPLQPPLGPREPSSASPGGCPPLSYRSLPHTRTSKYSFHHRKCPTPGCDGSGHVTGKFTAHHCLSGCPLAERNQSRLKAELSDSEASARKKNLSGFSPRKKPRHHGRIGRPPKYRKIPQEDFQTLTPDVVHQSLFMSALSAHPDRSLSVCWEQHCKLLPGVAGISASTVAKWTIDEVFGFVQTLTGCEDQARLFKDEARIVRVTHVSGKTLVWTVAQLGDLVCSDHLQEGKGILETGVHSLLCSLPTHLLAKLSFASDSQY
#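 L3MBTL1 50 nM + b-AHA-H3(1-15)K9me1 75 nM, 30 min RT; compound added, 30 min RT; streptavidin donor/Ni-chelate acceptor beads 10 ug/mL each final, 30 min RT dark; AlphaScreen read.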
# BAZ2B inh – blocks human BAZ2B. Q9UIF8. AlphaScreen BAZ2B-H3K14Ac peptide displacement. Potency, µM (series often up to 114 µM), for inactives: top-dose activity change, negative = inhibition, most hits filed as inhibitors. 360,000 compounds, 4.4% hits; note: % is set by controls: 0 for no effect and ±100 for the full control effect; nearly all actives have a fitted effect of over 60% in size
#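 Complex of BAZ2B and biotin-H3K14Ac (50 nM apiece) forms over 30 min at RT, then faces library compounds up to 110 uM for another 30 min; AlphaScreen beads added, 20 min dark incubation, luminescence read.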
# JMJD2A Tudor inh – blocks the human JMJD2A Tudor domain; AlphaScreen JMJD2A-Tudor / H3K4me3 peptide binding; Potency, µM (series often up to 114 µM), inactives show at the top dose activity change, negative = inhibition, actives largely listed as inhibitors; O75164; AID 504339; 390,000 compounds, 4.4% hits; note: % is set by controls: 0 for no effect and ±100 for the full control effect; nearly all actives have a fitted effect of over 50% in size
# The depositor's hits bear a star; ? = inconclusive; nt = not tested or not shown; [ ] = dose if it differs, or a comment. Calls come from the whole dose curve; as a rule, active = well fitted curve in the direction sought with a large enough effect; inconclusive = small, poorly fitted or top-dose-only effect, or another doubt; inactive = no such curve, though single readings can be large; an effect the other way counts as inactive or inconclusive. Potency is the fitted concentration of half-maximal effect.
SMILES,HP1b binding inh,G9a block,Sfp inh,L3MBTL1 inh,BAZ2B inh,JMJD2A Tudor inh
CCCCn1c(SCC(=O)N2CCCC2)nnc1-c1ccccc1,26.6%,3.0%,11.8%,nt,-2.5%,8.1%
Cc1cc(N2CCC(C)CC2)nc2ccc(NC(=O)CCC(=O)N3CCN(c4ccccc4F)CC3)cc12,25.6%,-2.2%[59 µM],nt,nt,-1.9%,6.8%
CC(C)(C)OC(=O)NCc1nnc(-c2cc3ccccc3[nH]2)o1,nt,nt,nt,nt,nt,-11.6%
O=C(c1cc([N+](=O)[O-])ccc1Cl)N1CCN(Cc2ccccc2)CC1,15.9%,70.8µM*,-11.4%,nt,-31.8%,-19.0%
CCN1C(=O)/C(=C2/C=Cc3ccccc3N2CC)SC1=S,?,12.6µM*,-14.5%,nt,7.94µM*,11.2µM*
CN1CCc2c(sc(NC(=O)Cc3ccccc3)c2C#N)C1,4.0%,44.7µM*,-26.9%,?,-10.2%,-16.9%
Nc1ccnc2c1ncn2[C@@H]1O[C@H](CO)[C@@H](O)[C@H]1O,nt,33.1%[59 µM],15.4%,nt,nt,nt
Cc1ccc(C(=O)O)cc1-c1ccc(C=C2C(=O)c3ccccc3C2=O)o1,39.8µM*,17.8µM*,-4.1%,25.1µM*,50.1µM*,?
CCN(c1ccccc1)S(=O)(=O)c1nnc(NC(=O)COc2cccc(C)c2)s1,45.2%,-0.1%[59 µM],nt,nt,-22.5%,-4.9%
COc1ccc(S(=O)(=O)N2CCNCC2)cc1,35.1%,nt,5.5%,5.0%,14.0%,-2.7%
O=C(NC(Cc1c[nH]c2ccccc12)C(=O)O)c1cccs1 (stereo not given),22.5%,11.0%,8.9%,10.4%,-15.3%,2.7%[57.1 µM]
Cc1ccc(C)c(OCCCN2CCNCC2)c1,22.9%,?,-6.5%,-0.1%,-2.0%,-25.2%
CCn1cc(/C=N\NC(=O)c2ccccc2Cl)cn1,17.3%,9.4%,6.3%,3.1%,-17.6%,-10.5%
Cc1nnc(SCC(=O)Nc2cccc(C(F)(F)F)c2)n1Cc1ccco1,-21.5%,-47.5%[59 µM],39.8µM*,12.2%,45.1%,?
C[C@H](NC(=O)[C@@H](N)Cc1ccc(O)cc1)C(=O)NCC(=O)N[C@H]1CSSC[C@@H](C(=O)O)NC(=O)[C@H](CO)NC(=O)[C@H]([C@@H](C)O)NC(=O)[C@H](Cc2ccccc2)NC(=O)[C@H]([C@@H](C)O)NC(=O)[C@H](CCCCN)NC(=O)[C@H](Cc2c[nH]c3ccccc23)NC(=O)[C@H](Cc2ccccc2)NC(=O)[C@H](Cc2ccccc2)NC(=O)[C@H](CC(N)=O)NC(=O)[C@H](CCCCN)NC1=O,nt,nt,0.7%,nt,nt,nt
O=C(c1ccc2c(c1)N(Cc1cccc(Cl)c1)C(=O)c1ccccc1S2(=O)=O)N1CCN(c2cccc(C(F)(F)F)c2)CC1,28.4%,-25.4%[59 µM],nt,nt,1.0%,-15.1%
Cc1ccc2c(c1)-c1c(cnn1CC(=O)NC(C)CCc1ccco1)CO2 (stereo not given),2.9%,44.7µM*,?,-5.3%,-32.2%,-28.5%
COc1cc(C(=O)O)ccc1Cl,71.6%,?,32.4%,nt,-32.6%,-10.3%[11.4 µM]
Cc1c(C(=O)NCC(c2ccco2)N(C)C)oc2c(Cl)cccc12 (stereo not given),?,50.1µM*,nt,-0.9%,50.1µM*,?
COCCn1c(=S)[nH]c2cc(OC)c(OC)cc2c1=O,19.0%,?,-21.0%,9.1%,-7.4%,89.1µM*
Cc1cccc(C)c1NC(=O)CN1C(=O)c2ccccc2Sc2ncccc21,32.8%,-8.6%[59 µM],nt,nt,-14.2%,-3.3%
Cc1[nH]c2ccccc2c1NC(=O)CN1CCN(c2cccc(C(F)(F)F)c2)CC1,-26.2%,?,-9.2%,nt,50.1µM*,?
CC(C)Cn1c(N)c(C(=O)COC(=O)CC23CC4CC(CC(C4)C2)C3)c(=O)n(C)c1=O,29.3%,-10.0%,5.2%,nt,-18.3%,-20.8%
CN(C)c1ccc(/C=N/Nc2nncc3ccccc23)cc1,44.8%,28.2µM*,-2.4%,-2.6%,-3.0%,-19.9%
O=C(Nc1ccc(C(=O)O)cc1)/C(=C\C=C\c1ccccc1)NC(=O)c1cccc(Br)c1,7.2%,39.8µM*,-29.5%,-23.6%,56.2µM*,-33.0%
SMILES,HP1b binding inh,G9a block,Sfp inh,L3MBTL1 inh,BAZ2B inh,JMJD2A Tudor inh
O=Cc1cccn1-c1ccc(O)cc1,39.3%,-19.6%,6.0%,-3.5%,79.4µM*,-1.0%
Cc1ccccc1CNC(=O)c1ccc2c(c1)c(C)c(C)n2C,-20.1%,?,nt,nt,39.8µM*,?
O=C(CNc1cc(S(=O)(=O)N2CCOCC2)ccc1N1CCCC1)N1CCc2ccccc21,-11.2%,35.5µM*,4.7%,-7.8%,?,?
CC(C)(C)N1C(=O)[C@H]2[C@@H](c3ccc(Br)cc3)N3C(=O)N(c4cccc(Cl)c4)C(=O)[C@@]3(Cc3ccccc3)[C@H]2C1=O,26.9%,14.4%[2.33 µM],nt,-1.8%,7.5%,-12.7%
Cc1ccccc1NC(=O)CN1C(=O)c2ccccc2C1=O,22.4%,nt,-4.4%,-8.1%,3.2%,0.0%
CCCCCCCCC(=O)N/N=C(\C)c1cccnc1,63.2%,10µM*,7.3%,12.0%,-29.9%,89.1µM*
O=C(Nc1ccccc1C(=O)O)c1ccc(NC(=O)C2CCCCC2)cc1,36.2%,37.8%,23.5%,nt,0.0%,-9.0%
CCN(CC)C(=O)c1sc(NC(=O)c2cccs2)c(C#N)c1C,23.8%,48.5%,6.5%,27.8%,23.6%,0.0%
CCc1ccc2c(c1)c(N=NC1=NC(=O)CS1)c(O)n2C,-9.2%,12.6µM*,-24.5%,-4.6%,?,-33.3%
COc1cccc(N2CCN(C(=O)c3cc(-c4ccccc4)nc4c3cnn4C(C)C)CC2)c1,-17.0%,nt,nt,-14.5%,nt,?
CCOCCCn1c(=S)[nH]c2cc(C(=O)N3CCOCC3)ccc2c1=O,17.1%,?,79.4µM*,2.9%,?,22.4µM*
O=C1CC(c2ccco2)Cc2nc(N3CCc4ccccc4C3)ncc21 (stereo not given),-10.8%,44.7µM*,25.1µM*,-1.6%,?,-25.3%
Cc1ccc2nc(N3C(=O)C(O)=C(C(=O)c4ccc(C)o4)C3c3ccc(O)cc3)sc2c1 (stereo not given),-9.5%,?,nt,?,?,-46.1%
COc1ccc2c(CNCc3ccccc3OC)c(C(=O)O)n(Cc3ccc(F)cc3Cl)c2c1,14.0%,0.3%[59 µM],nt,nt,-13.1%,-28.9%
CN(/N=C\c1ccc(O)c(O)c1)c1nc(-c2ccccc2)cc(-c2ccccc2)n1,?,39.8µM*,?,-29.8%,39.8µM*,?
O=C(NCCCn1ccnc1)c1ccccc1Cl,2.6%,5.3%,19.6%,nt,-13.4%,-12.9%
Cc1ccc(/C=N/Nc2nnc(Cl)c3ccccc23)cc1,22.3%,44.7µM*,-25.7%,-16.5%,?,-28.5%
